Shown are actives, neighbours in structure and some others; about 1.1% of the full set was active somewhere.
AmpC detergent: AmpC beta-lactamase inhibition with detergent present; P00811; AmpC hydrolysis of nitrocefin, absorbance 480 nm, 0.01% Triton; Potency, µM (top dose mostly 114 µM), actives largely listed as inhibitors; 0.041% of 370,000 active; AID 485294; note: nearly all actives have a fitted effect of over 25% in size
Target sequence (P00811 whole entry, looked up): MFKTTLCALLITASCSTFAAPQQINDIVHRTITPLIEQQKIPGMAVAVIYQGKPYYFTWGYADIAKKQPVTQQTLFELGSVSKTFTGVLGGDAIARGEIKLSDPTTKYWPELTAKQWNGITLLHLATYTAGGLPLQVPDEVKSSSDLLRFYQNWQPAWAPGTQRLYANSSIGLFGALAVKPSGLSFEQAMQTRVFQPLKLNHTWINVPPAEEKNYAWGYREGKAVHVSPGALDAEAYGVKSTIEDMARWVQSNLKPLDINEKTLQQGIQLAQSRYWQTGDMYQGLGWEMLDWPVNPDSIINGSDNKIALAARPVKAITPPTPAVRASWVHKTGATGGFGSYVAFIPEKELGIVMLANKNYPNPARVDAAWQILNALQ
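AmpC (5.3 nM in the dispensed reagent) in 20 mM phosphate pH 7.0 with 0.01% (detergent screen) or 0.0001% Triton X-100 was preincubated with compounds for 15 min at room temperature. Nitrocefin was then added from an 800 uM solution, and hydrolysis was followed at 480 nm.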
FBPA Giardia inh: inhibitors of Giardia lamblia fructose-1,6-bisphosphate aldolase; A8B2U2; AID 2451; purified Giardia FBPA; 0.71% of 290,000 active; Potency, µM (highest dose often 59.6 µM), usual class: inhibitors; note: nearly all actives have a fitted effect of over 55% in size
Target sequence (A8B2U2 whole entry, looked up): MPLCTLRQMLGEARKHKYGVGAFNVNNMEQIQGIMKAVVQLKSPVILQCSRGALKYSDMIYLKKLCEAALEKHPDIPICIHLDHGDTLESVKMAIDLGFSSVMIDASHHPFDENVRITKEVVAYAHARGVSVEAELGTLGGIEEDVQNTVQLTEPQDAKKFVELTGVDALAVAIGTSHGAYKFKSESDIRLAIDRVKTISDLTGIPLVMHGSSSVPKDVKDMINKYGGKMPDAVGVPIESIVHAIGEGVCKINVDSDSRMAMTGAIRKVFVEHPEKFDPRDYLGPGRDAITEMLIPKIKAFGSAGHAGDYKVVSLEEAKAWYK
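Giardia FBPA (40 nM reagent) was preincubated 10 min at RT with compound (up to 57.5 uM final), then substrate plus GAPDH/TPI/NAD/arsenate coupling system with diaphorase/resazurin was added; resorufin fluorescence (525/598 nm) was read after 20 min.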
AmpC inh no detg: inhibitors of E. coli AmpC beta-lactamase without detergent. P00811. AmpC nitrocefin hydrolysis, absorbance 480 nm, 0.0001% Triton. Potency, µM (titrated, usually from 57.1 µM), hits mostly inhibitors. 0.52% of 330,000 active; note: nearly all actives have a fitted effect of over 20% in size
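AmpC (5.3 nM in the dispensed reagent) in 20 mM phosphate pH 7.0 with 0.01% (detergent screen) or 0.0001% Triton X-100 was preincubated with compounds for 15 min at room temperature. Nitrocefin was then added from an 800 uM solution, and hydrolysis was followed at 480 nm.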
SARS PLpro yeast: SARS-CoV PLP inhibition in yeast. S. cerevisiae expressing SARS-CoV PLpro, growth rescue. Potency, µM (highest dose often 32.9 µM), actives largely listed as activators. 0.19% of 330,000 active. AID 485353; calls by dose curve; note: nearly all actives have a fitted effect of over 55% in size
Of the large screens only hits and unclear results are named; the others gave an inactive call; ! = repeats disagree. Unless noted, calls come from the whole dose curve; as a rule, active = well fitted curve in the direction sought with a large enough effect; inconclusive = small, poorly fitted or top-dose-only effect, or another doubt; inactive = no such curve, though single readings can be large; an effect the other way counts as inactive or inconclusive.

CC(=O)c1ccc(-n2nnnc2SCC(=O)Nc2sc(C)c(C)c2C#N)cc1	none
CCOc1cccc(-c2cc(C(=O)Nc3ccon3)c3ccccc3n2)c1	AmpC inh no detg 18µM
O=[N+]([O-])c1cccc(N/N=C/c2cccc(O)c2O)c1	FBPA Giardia inh inconclusive, AmpC inh no detg 16µM
CCOC(=O)c1ccc(N2C(=O)c3[nH]nc(-c4ccc(OC)cc4)c3C2c2ccc(C)cc2)cc1 (configuration not stated)	none (no result: FBPA Giardia inh, AmpC inh no detg, SARS PLpro yeast)
CCC(=O)NC(c1ccc(C)cc1)c1cc([N+](=O)[O-])c2cccnc2c1O (configuration not stated)	FBPA Giardia inh inconclusive, SARS PLpro yeast 3.16µM
CCCNc1nc(C#N)nc(Nc2ccccc2)n1	none (no result: AmpC detergent, AmpC inh no detg, SARS PLpro yeast)
CC1CCc2nn(CC(=O)NCCN3CCCCC3C)cc2C1 (configuration not stated)	AmpC inh no detg 28.2µM
CN1CCN(c2ccc(-c3cc(O)c4ncccc4c3)cc2)CC1	none (no result: FBPA Giardia inh)
CC(=O)Nc1ccn(C2CC3OCC(NC(=O)C(NC(=O)OC(C)(C)C)C(C)OCc4ccccc4)C3O2)c(=O)n1 (configuration not stated)	none (no result: AmpC detergent, AmpC inh no detg, SARS PLpro yeast)
CC(C)c1ccc(Nc2ncnc3c2nc2n3CCCC2)cc1	none (no result: FBPA Giardia inh, AmpC inh no detg, SARS PLpro yeast)
CCN(CC)S(=O)(=O)c1ccc(Cl)c(NC(=S)NC(=O)C2CCCC2)c1	none (no result: FBPA Giardia inh)
COc1ccc(C=C2c3ccccc3C(=O)c3ccccc32)cc1O	none (no result: AmpC detergent, AmpC inh no detg, SARS PLpro yeast)
FCCCOc1ccc(-c2nccc(-c3ccc(Cl)cc3)n2)cc1	AmpC inh no detg 0.11µM
CC1CCc2nn(CC(=O)NC3CCCC(C)C3C)cc2C1 (configuration not stated)	AmpC inh no detg 1µM
CC(=O)C1=C(C)OC(N)=C(C#N)C1c1ccco1 (configuration not stated)	FBPA Giardia inh inconclusive
CCC(C)Sc1cc(C(F)(F)F)c(C(=O)Nc2ccc(Cl)cc2)cn1 (configuration not stated)	AmpC inh no detg 10µM
C/C(=C\C(=S)Nc1ccccc1)Nc1ccc2ccccc2c1	AmpC detergent inconclusive, FBPA Giardia inh 2µM
CCOC(=O)N1CCC(NC(=O)Cn2cc3c(n2)CCC(C)C3)CC1 (configuration not stated)	none
O=C1NC(=S)N(Cc2ccco2)C(=O)/C1=C\c1cccs1	AmpC detergent 45µM, FBPA Giardia inh 16µM
COc1ccc(-c2ccnc(-c3ccc(OCCCF)cc3)n2)cc1	AmpC inh no detg inconclusive
Cc1ccc(N/N=C/c2c(C)c(C#N)c(=O)n(C)c2O)cc1C	FBPA Giardia inh 12.6µM
O=C(NC1CCCCCCC1)c1ccccc1O	AmpC detergent inconclusive
COc1cc(/C=N/NC(=O)C23CC4CC(CC(C4)C2)C3)cc(Br)c1O	AmpC inh no detg 28.2µM
CCOc1ccccc1Nc1nnc(SCC(=O)Nc2nc(-c3ccc(OC)cc3)cs2)s1	none
Cc1onc(-c2ccccc2)c1C(=O)NC(=S)NNC(=O)c1cc(-c2ccc(F)cc2)n[nH]1	AmpC inh no detg 2µM
O=Cc1c(-c2ccccc2)nc2ccccn12	none
O=S(=O)(c1ccc2ccccc2c1)N1CCN(c2ccc(O)cc2)CC1	AmpC inh no detg 10µM (no result: AmpC detergent, FBPA Giardia inh)
CCOc1ccccc1NC(=O)CSc1ccc(-c2ccco2)nn1	AmpC inh no detg 32µM (no result: FBPA Giardia inh)
CN(C)C(=O)Nc1ccc(Oc2ccc(Cl)cc2)cc1	none (no result: AmpC detergent, AmpC inh no detg, SARS PLpro yeast)
C=C1CCN(C(CC(C)C)C(=O)NCc2ccc(OC)cc2)S(=O)(=O)c2ccccc21 (configuration not stated)	none (no result: AmpC detergent, AmpC inh no detg, SARS PLpro yeast)
COc1ccc(-c2nnc3n2N=C(c2c(OC)cccc2OC)CS3)cc1OC	none (no result: AmpC detergent, AmpC inh no detg, SARS PLpro yeast)
Cn1c(SCC(=O)Nc2cccc(F)c2)nnc1-c1cccnc1	none
C[C@@H]1O[C@@H](O[C@H]2CC[C@@H](O[C@H]3[C@H](O)C[C@H](c4ccc5c(c4O)C(=O)C4=C(C5=O)[C@@]5(O)C(=O)C[C@](C)(O[C@H]6CC[C@H](O[C@H]7C=CC(=O)[C@H](C)O7)[C@H](C)O6)C[C@@]5(O)C=C4)O[C@@H]3C)O[C@H]2C)C=CC1=O	FBPA Giardia inh 7.06µM (no result: AmpC detergent, AmpC inh no detg, SARS PLpro yeast)
O=C(NCc1cccc(Cl)c1)c1ccncc1	none (no result: FBPA Giardia inh)
O=C(Cc1ccc(-n2c(=O)c3sccc3n(CC(=O)Nc3ccccc3)c2=O)cc1)NCc1ccco1	none
C=CCN(CC=C)C(=S)Nc1ccc2nsnc2c1	FBPA Giardia inh 10µM
CCCN(CCC)C(=O)Cn1c(=O)n(-c2ccc(Cl)c(Cl)c2)c(=O)c2c(C)c(C(=O)N(C)C)sc21	none (no result: FBPA Giardia inh, AmpC inh no detg, SARS PLpro yeast)
COc1cccc(O)c1O	FBPA Giardia inh 17.7µM (no result: AmpC detergent, AmpC inh no detg, SARS PLpro yeast)
CC1Cc2cc(S(=O)(=O)NCc3ccc(F)cc3)ccc2N1C(=O)C1CCC1 (configuration not stated)	none (no result: FBPA Giardia inh, AmpC inh no detg, SARS PLpro yeast)
CCOC(=O)C1=C(C)OC(N)=C(C#N)C1c1ccsc1 (configuration not stated)	FBPA Giardia inh inconclusive
Oc1ccc(CNCc2ccc3c(c2)OCO3)c2cccnc12	none (no result: FBPA Giardia inh)
O=C(CSc1cn(Cc2ccccc2)c2ccccc12)N1CCOCC1	AmpC detergent inconclusive, AmpC inh no detg 44.7µM
CCOC(=O)c1ccc(N2C(=O)c3n[nH]c(-c4ccco4)c3C2c2ccc(OCC)cc2)cc1 (configuration not stated)	none (no result: FBPA Giardia inh, AmpC inh no detg, SARS PLpro yeast)
COc1ccc2nc(NC(=O)CSCc3c(C)noc3C)sc2c1	AmpC detergent inconclusive, AmpC inh no detg 25µM (no result: FBPA Giardia inh)
CCCN1CN(Cc2ccccc2)CNC1=S	SARS PLpro yeast 11.2µM
C=C(C[C@]1(C(=O)OC)CC2(CC=C(C)C)C(=O)C(C(=O)CC(C)C)=C(O)C(CC=C(C)C)(C1)C2=O)C(=O)OC (some centres not stated)	none (no result: AmpC detergent, AmpC inh no detg, SARS PLpro yeast)
O=C(O)c1ccc(/C=N/NC(=O)c2ccc(CN3c4cccc5cccc(c45)S3(=O)=O)cc2)cc1	AmpC inh no detg 28.2µM
COc1cc(/C=N/Nc2ccc([N+](=O)[O-])cc2S(=O)(=O)N2CCOCC2)cc(OC)c1OC	none
O=C(CSc1c[nH]c2ccccc12)N1CCCc2ccccc21	AmpC detergent inconclusive, AmpC inh no detg 17.8µM
NS(=O)(=O)c1ccc(-c2ccc(C=C3C(=O)c4ccccc4C3=O)o2)cc1	AmpC detergent inconclusive
CN(C)c1ccc(N=Cc2ccco2)cc1	FBPA Giardia inh 2.81µM
O=C(CCCc1ccccc1)NC1CC(=O)N(c2ccc(F)cc2)C1 (configuration not stated)	none (no result: FBPA Giardia inh, AmpC inh no detg, SARS PLpro yeast)
Cc1ccn2c(c1)nc(=O)c1cc(S(=O)(=O)N3CCCCC3)c(Cl)cc12	none (no result: FBPA Giardia inh, AmpC inh no detg, SARS PLpro yeast)
Cc1ccccc1NC(=O)CSc1nnc(-c2ccco2)c(-c2ccco2)n1	FBPA Giardia inh 1.8µM
COc1ccc(-c2noc(CN(C)CCC3CCCCO3)n2)cc1 (configuration not stated)	none
